Screening results as filed in PubChem.
NRP1-CendR mod – modulators of CendR peptide binding to NRP-1, primary screen, biochemical, fluorescence polarization, uHTS; inhibition, % at 25 µM; actives 0.85% (n = 360,000); FAM-RPARPAR peptide binding to NRP-1;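 active = inhibition or corrected inhibition above about 18%, plus a signal ratio from 0.5 to 1.5, limit read from the data, passing the limit was not always enough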
SKN-1 block – suppressors of acrylamide-induced Pgst-4::GFP reporter in worms, primary screen, SKN-1 inhibitor project, whole organism, uHTS, GFP/RFP fluorescence ratio, strain VP596. C. elegans VP596 Pgst-4::GFP/RFP ratio, 24 h. inhibition, % at 21.8 µM. actives 0.49% (n = 360,000). AID 624304, 2012;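 active = interference check ratio from 0.5 to 1.5 plus GFP to RFP signal ratio inhibition reaching or exceeding a fixed threshold, cut at about 30% in these data, passing the limit was not always enough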
MPTP block – mitochondrial permeability transition pore inhibitors, primary screen, biochemical, isolated mouse mitochondria, absorbance. Ca2+ swelling absorbance, 30 min. inhibition, % at 10 µM. actives 1.4% (n = 360,000);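 active = inhibition of 50% or more, scaled per plate between neutral and stimulator controls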
ATG4B inh – ATG4B protease inhibitors, primary screen, biochemical, fluorescence, uHTS; Cysteine protease ATG4B (Homo sapiens), Q9Y4P1; inhibition, % at 8.33 µM; actives 0.51% (n = 340,000); ATG4B cleavage of LC3-PLA2, NBD-HPC fluorescence, 1 h; AID 504462, 2011; in the data active = inhibition above about 40%
Target sequence (Q9Y4P1 whole entry, looked up): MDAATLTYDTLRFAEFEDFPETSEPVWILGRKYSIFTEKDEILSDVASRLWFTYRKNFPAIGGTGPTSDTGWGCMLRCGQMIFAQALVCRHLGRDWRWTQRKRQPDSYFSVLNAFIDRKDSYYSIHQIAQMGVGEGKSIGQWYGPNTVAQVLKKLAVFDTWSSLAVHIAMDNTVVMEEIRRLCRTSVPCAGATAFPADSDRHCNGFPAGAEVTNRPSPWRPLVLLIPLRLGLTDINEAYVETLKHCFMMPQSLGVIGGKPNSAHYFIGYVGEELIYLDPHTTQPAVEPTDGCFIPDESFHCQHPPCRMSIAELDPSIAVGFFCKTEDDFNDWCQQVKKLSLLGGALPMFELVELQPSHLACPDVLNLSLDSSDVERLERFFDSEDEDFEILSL
F508del corr – F508del CFTR correction, initial screen, CFBE line, single point; CFBE cells, YFP halide quenching; stimulated with forskolin plus potentiator P3; % fluorescence drop versus neutral controls; activity (quench increase), % at 7.58 µM; actives 0.36% (n = 350,000); AID 720511, 2013;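 active = mean added fluorescence quench of at least 8% versus neutral control, with both replicates also reaching 8%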;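 note: cells transiently co-express mutant CFTR-F508del with the halide-sensitive YFP; corrector assay measuring rescue of mutant channel to the surface after 24 h compound exposure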
Each line names hits and unclear results; the compound was inactive in the other large screens; ! = repeats disagree. Rows were chosen to be rich in hits. Some 2.7% of all compounds tested hit in one or more screens of this group.

O=C(Cc1cccnc1)N1CCCCN2[C@H](CO)[C@@H](c3ccc(/C=C/c4ccccc4)cc3)[C@@H]2C1	none (no result: NRP1-CendR mod, SKN-1 block, MPTP block, ATG4B inh)
CN1CC[C@@]2(C)c3cc(O)ccc3N(C)[C@@H]12	NRP1-CendR mod 28!
O=C(Cc1ccccn1)N1CCCCN2[C@@H](CO)[C@H](c3ccc(C#Cc4ccccc4)cc3)[C@@H]2C1	none (no result: NRP1-CendR mod, SKN-1 block, MPTP block, ATG4B inh)
O=[N+]([O-])c1ccc(Nc2ccccc2)cc1	SKN-1 block 51
c1ccc(Cn2ccnc2)cc1	none
CC(C)c1cccc(C(C)C)c1OCCn1ccnc1	SKN-1 block 34 (no result: F508del corr)
COc1ccc(-c2ccc([C@@H]3[C@H](CO)N4CCCCN(C(=O)Cc5ccccc5)C[C@@H]34)cc2)cc1	none (no result: NRP1-CendR mod, SKN-1 block, MPTP block, ATG4B inh)
O=C(Cc1ccncc1)N1CCCCN2[C@H](CO)[C@H](c3ccc(C#Cc4ccccc4F)cc3)[C@H]2C1	none (no result: NRP1-CendR mod, SKN-1 block, MPTP block, ATG4B inh)
Cc1ccc(N2C(=O)NC(=O)/C(=C\c3ccoc3)C2=O)cc1	none
O=C(CN1CCCC1)Nc1ccc(Cl)cc1C(=O)c1ccccc1	none
COC(=O)C1=C(c2ccc(F)cc2OCc2ccccc2)C[C@@H]2CC[C@H]1N2C(=O)NCc1ccc(F)cc1	none
Cc1nc(C)c(C(=O)NN=Cc2ccc(N(CCCl)CCCl)cc2)s1	F508del corr 8.7
O=C(O)[C@@H]1[C@@H](CO)[C@@H]2Cn3c(ccc(-c4cncnc4)c3=O)[C@H]1N2C(=O)NC1CCCC1	none (no result: NRP1-CendR mod, SKN-1 block, MPTP block, ATG4B inh)
CCN1[C@@H]2c3ccc(-c4cccc(C(=O)N(C)C)c4)c(=O)n3C[C@H]1[C@H](CO)[C@H]2C(=O)OC	none (no result: NRP1-CendR mod, SKN-1 block, MPTP block, ATG4B inh)
CCn1c(O)c(C=Nc2ccc(S(N)(=O)=O)cc2)c(=O)[nH]c1=S	SKN-1 block 38 (no result: F508del corr)
O=C(O)[C@H]1[C@H](CO)[C@H]2Cn3c(ccc(-c4ccncc4)c3=O)[C@@H]1N2C(=O)C1CCCCC1	none (no result: NRP1-CendR mod, SKN-1 block, MPTP block, ATG4B inh)
COC(=O)[C@@H]1[C@@H](CO)[C@@H]2Cn3c(ccc(-c4ccccc4F)c3=O)[C@H]1N2C(=O)C1CCC1	none (no result: NRP1-CendR mod, SKN-1 block, MPTP block, ATG4B inh)
O=C(Nc1ccc(Cl)cc1C(=O)c1ccccc1)c1ccccc1	NRP1-CendR mod 25 (no result: F508del corr)
O=[N+]([O-])c1ccc(O)c([N+](=O)[O-])c1	none
COC(=O)C1=C(c2cccc(OC)c2OC)C[C@@H]2CC[C@H]1N2C(=O)NCc1ccc(F)cc1	NRP1-CendR mod 27
O=C1NC(=S)N(c2ccc(F)cc2)C(=O)/C1=C\c1ccoc1	ATG4B inh 85 (no result: F508del corr)
CN1CC[C@@]2(C)c3cc(O)ccc3N(C)C2O1 (stereo not given in full)	none (no result: F508del corr)
C=Cc1cc(OC)c2c(c1)c(=O)oc1c2cc(OC)c2c(O)ccc(C3OC(C)C(O)C(C)(O)C3O)c21 (stereo not given)	F508del corr 18
O=P(Oc1ccc(Cl)cc1)(N1CC1)N1CC1	none
O=C(c1c[nH]c2ccc(S(=O)(=O)N3CCOCC3)cc2c1=O)N1CCC2(CC1)OCCO2	NRP1-CendR mod 28
COC(=O)C1=C(c2ccccc2OCc2ccccc2)C[C@@H]2CC[C@H]1N2C(=O)NCc1ccc(F)cc1	NRP1-CendR mod 22
CC=Cc1ccc2n(c1=O)C[C@@H]1[C@@H](CO)[C@H](C(=O)O)[C@H]2N1S(=O)(=O)c1ccccc1C (mixture of isomers)	none (no result: NRP1-CendR mod, SKN-1 block, MPTP block, ATG4B inh)
c1ccc(Nc2ccc(Nc3ccccc3)cc2)cc1	NRP1-CendR mod 29
CCN1[C@@H]2Cn3c(ccc(-c4cccc(C(=O)N(C)C)c4)c3=O)[C@H]1[C@@H](C(=O)OC)[C@@H]2CO	none (no result: NRP1-CendR mod, SKN-1 block, MPTP block, ATG4B inh)
CCOC(=O)[C@]12Cc3ccc(C)cc3[C@H]1N(C1CCCCC1)C(=O)c1cc(OC)ccc12	F508del corr 20 (no result: ATG4B inh)
O=c1[nH]c(O)c(N=Nc2cc([N+](=O)[O-])ccc2O)c(=O)[nH]1	SKN-1 block 50
Cc1ccccc1-c1ccc([C@H]2[C@@H](CO)N3CCCCN(C(=O)Cc4ccccn4)C[C@@H]23)cc1	none (no result: NRP1-CendR mod, SKN-1 block, MPTP block, ATG4B inh)
COc1cc(N2CCOCC2)ccc1/C=C1\C(=O)NC(=O)N(Cc2ccc3c(c2)OCO3)C1=O	SKN-1 block 41
CC1(C)OC(c2ccccc2)=C/C(=C/C=C2C(=O)NC(=O)NC2=O)O1	SKN-1 block 46, F508del corr 14
O=[N+]([O-])c1ccc(Cl)cc1	none
